Entries with a potency or affinity are not part of this list. Unmarked numbers belong to inactive results. Active and inactive are the calls of the source. No rule for the calls is given here.
experiment: HeLa cell cytotoxicity, dose response, cytotoxicity control, 24 h, plate reader, dry powder (AID 686928); conditions: series mostly up to 80 µM; activity change, negative = cytotoxicity: at the top concentration

Row | SMILES | activity change, negative = cytotoxicity | outcome
1 | CN(C)/C=N/c1nnc(-c2ccc3c(c2)OCCO3)o1 | -5.9% [at 100 µM] | 
2 | O=C(Cc1ccc(-c2ccccc2)cc1)NC1CNC1 | -10.9% [at 100 µM] | 
3 | O=C(CSc1nc2c(c(=O)[nH]1)CCCC2)NC1CCCCC1 | 1.91% | 
4 | O=C(Nc1nnc(-c2ccncc2)o1)C1CCC1 | 2.42% [at 100 µM] | 
5 | O=c1ncn(-c2ccccc2Cl)c2ccccc12 | -5.96% | 
6 | O=c1ncn(-c2ccccc2)c2ccccc12 | 4.02% | 
7 | Cc1cc(F)cc2nc3c(cc12)c(NC(=O)c1ccco1)nn3C | 2.47% [at 100 µM] | 
8 | COc1cccc(-c2nnc(NC(=O)C3CCCCC3)o2)c1 | 1.34% [at 100 µM] | 
9 | O=C(Nc1nnc(-c2ccc3c(c2)OCCO3)o1)C1CCCCC1 |  | inactive
10 | Cn1nc(NC(=O)c2ccco2)c2ccccc21 | -4.66% [at 100 µM] | 
11 | COc1ccccc1-c1nnc(NC(=O)C2CCCCC2)o1 | -5.13% [at 100 µM] | 
12 | O=C(Nc1nnc(-c2cccnc2)o1)C1CCC1 | 10.1% [at 100 µM] | 
13 | O=c1ncn(-c2cc(Cl)cc(Cl)c2)c2ccccc12 | -5.54% | 
14 | CCC(C)(C)C(=O)Nc1nnc(-c2ccc3c(c2)OCCO3)o1 | -17.3% | 
15 | Cc1ccc2c(c1)c(=O)ncn2-c1cccc(Cl)c1 | 0.664% | 
16 | COc1ccc2c(=O)ncn(-c3cccc(Cl)c3)c2c1 | -1.88% | 
17 | O=c1nc(Cc2ccccc2)n(-c2cccc(Cl)c2)c2ccccc12 | -5.09% | 
18 | O=c1ncn(-c2cccc(F)c2)c2ccccc12 | 1.9% | 
19 | Cn1nc(NC(=O)c2ccco2)c2cc3ccc(C(C)(C)C)cc3nc21 | -74.1% [at 100 µM] | 
20 | O=c1ncn(-c2cccc(Cl)c2)c2cccc(Cl)c12 | -3.27% | 
21 | O=C(CC1CCCCC1)Nc1nnc(-c2ccc3c(c2)CCCC3)o1 | -4.33% [at 35 µM] | 

Source: PubChem BioAssay AID686928 (Broad Institute, 2013)
